Assay results taken from PubChem BioAssay (Tox21).
Values joined by “and” are separate entries in the source; they are usually repeats but may differ in a detail not shown here. Identical values can stand only once. Results filed as inconclusive are left out. Active and inactive are the calls of the source. Unless noted, calls come from the whole dose curve.

Legend:
[1] = Nuclear factor erythroid 2-related factor 2/antioxidant responsive element (Nrf2/ARE) small molecule agonists: qHTS cell viability counter screen in human keratinocytes (AID 1919968; active = well fitted curve in the direction sought with a large enough effect in the repeat runs; an effect the other way counts as inactive or inconclusive; note: nearly all actives have a fitted effect of over 55% in size)
Summary of the method: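 Cytotoxicity was multiplexed with the Nrf2/ARE luciferase assay in the same wells. Stably transfected HaCaT keratinocytes were treated with test compounds for 23 h at 37 C. Cell viability was then measured by CellTiter-Fluor fluorescence.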

[2] = Nuclear factor erythroid 2-related factor 2/antioxidant responsive element (Nrf2/ARE) small molecule agonists: luciferase reporter gene qHTS assay in human keratinocytes (AID 1919969); note: nearly all actives have a fitted effect of over 35% in size; note: potency is the fitted concentration of half-maximal effect
[3] = biological target: Gonadotropin-releasing hormone receptor (Homo sapiens) (UniProt P30968); test: Human gonadotropin-releasing hormone receptor (GnRHR) small molecule agonists, calcium flux assay in GnRHR-HEK293 cells (AID 1920063); note: nearly all actives have a fitted effect of over 35% in size
Summary of the method: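 Agonist activity was measured as intracellular calcium flux in HEK293 cells engineered to stably express human GnRHR. After dye loading for 1 hour at 37 C, compounds in DMSO were added and fluorescence was followed for 3 minutes.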

[4] = biological target: KiSS-1 receptor (Homo sapiens) (UniProt Q969F8); test: Human kisspeptin (KISS1R) small molecule agonists, calcium flux assay in KISS1R-HEK293 cells (AID 1920064; active = well fitted curve in the direction sought with a large enough effect in the repeat runs; an effect the other way counts as inactive or inconclusive)
Summary of the method: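 Agonist activity is monitored as intracellular calcium rise in engineered HEK293 cells carrying human KISS1R. Cells are dye-loaded for 1 h at 37 C before compound addition, and fluorescence is recorded for 3 min.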

[5] = G protein-coupled receptor (GPCR) small molecule agonists, calcium flux assay: HEK293 wild type cell line counter screen (AID 1920065)
Summary of the method: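 Seed cells, incubate 18 h (37 C, 5% CO2); add calcium dye, 1 h at 37 C; pin-transfer compounds, ATP control or DMSO; read fluorescence 480/540 nm each second for 3 min.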

[6] = p53 small molecule agonists, cell-based qHTS assay with rat liver microsomes (AID 1963578)
Summary of the method: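 Metabolic activation is supplied by rat liver microsomes with NADPH (each 0.5 mg/mL final). p53RE-bla cells incubate with compound 16 h at 37 C; reporter activity is measured by LiveBLAzer fluorescence.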

[7] = p53 small molecule agonists, cell-based qHTS assay with human liver microsomes: qHTS cell viability counter screen (AID 1963579); note: nearly all actives have a fitted effect of over 45% in size
Summary of the method: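 After the 460/530 nm beta-lactamase read, CellTiter-Glo was added to the same wells and luminescence measured after 30 min at room temperature, giving viability of p53RE-bla cells treated 16 h with compounds plus microsomes and NADPH.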

[8] = p53 small molecule agonists, cell-based qHTS assay with rat liver microsomes: qHTS cell viability counter screen (AID 1963580); note: nearly all actives have a fitted effect of over 45% in size
Summary of the method: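 Rat liver microsome (0.5 mg/mL final) and NADPH (0.5 mg/mL final) co-incubation with compounds for 16 h at 37 C on HCT-116 p53RE-bla cells; cytotoxicity taken from intracellular ATP luminescence.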

[9] = p53 small molecule agonists, cell-based qHTS assay: qHTS cell viability counter screen (AID 1963581); note: nearly all actives have a fitted effect of over 45% in size
Summary of the method: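 Viability was counter-screened in parallel with the p53 agonist reporter by measuring intracellular ATP luminescence in the same HCT-116 p53RE-bla wells after 16 h compound treatment at 37 C.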

[10] = p53 small molecule agonists, cell-based qHTS assay (AID 1963582; active = well fitted activation curve with a large enough effect in the signal ratio in the repeat runs, not every such curve was filed as active; the % refers to the signal ratio)
Summary of the method: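 Cells carrying a p53-responsive bla reporter are treated with test compounds for 16 h at 37 C; beta-lactamase activity is then detected with LiveBLAzer B/G FRET substrate after 2 h at room temperature.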

[11] = biological target: 5-hydroxytryptamine receptor 2A (Homo sapiens) (UniProt P28223); test: 5-hydroxytryptamine receptor 2A (HTR2A) small molecule antagonists, cell-based qHTS assay (AID 1963586); note: nearly all actives have a fitted effect of over 45% in size
Summary of the method: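 CHO cells stably expressing human HTR2A were plated for 18 h at 37 C, then loaded with calcium dye for 1 h. Compounds were preincubated 5 min at room temperature before DOI (4 nM solution) was added. Kinetic fluorescence was read for 3 min.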

[12] = biological target: 5-hydroxytryptamine receptor 2A (Homo sapiens) (UniProt P28223); test: 5-hydroxytryptamine receptor 2A (HTR2A) small molecule agonists, cell-based qHTS assay (AID 1963587); note: nearly all actives have a fitted effect of over 30% in size
Summary of the method: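 Kinetic calcium-flux fluorescence (2 min, 1 sec intervals) after compound addition in agonist mode. HTR2A-CHO cells were cultured 18 h, then dye-loaded 1 h at 37 C.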

[13] = biological target: Muscarinic acetylcholine receptor M1 (Homo sapiens) (UniProt P11229); test: Cholinergic receptor muscarinic 1 (CHRM1) small molecule antagonists, cell-based qHTS assay (AID 1963588); note: nearly all actives have a fitted effect of over 40% in size; note: potency is the fitted concentration of half-maximal effect
Summary of the method: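 Compounds were tested at 15 concentrations in three independent runs. Dye-loaded CHRM1-CHO cells were exposed 5 min at room temperature before stimulation by acetylcholine added at 50nM. Intracellular calcium was read kinetically on FDSS for 3 min.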

[14] = cAMP Responsive Elements (CRE) small molecule agonists, cell-based qHTS assay (AID 1963590)
Summary of the method: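 Cells carrying a CRE-driven beta-lactamase reporter (HEK 293T) are seeded, incubated overnight (18 h), and treated with test compounds for 3 h at 37 C; reporter activity is then detected with a FRET substrate after 2 h at room temperature.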

[15] = biological target: Beta-2 adrenergic receptor (Homo sapiens) (UniProt P07550); test: Adrenergic beta2 receptor (ADRB2) small molecule antagonists, cell-based qHTS assay (AID 1963592); note: series mostly up to about 92 µM; nearly all actives have a fitted effect of over 50% in size
Summary of the method: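 Assay format: CHO-ADRB2 cells, 18-20hr seeding at 37C/5% CO2, then compound plus 1nM isoproterenol agonist mix for 0.5hr RT. Homogeneous time-resolved fluorescence cAMP detection after 1hr, expressed as 665/615 nm ratio.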

[16] = biological target: D(2) dopamine receptor (Homo sapiens) (UniProt P14416); test: Dopamine D2 receptor (DRD2) small molecule agonists, cell-based qHTS assay (AID 1963594); note: nearly all actives have a fitted effect of over 35% in size
Summary of the method: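 cAMP accumulation in DRD2-HEK293 cells measured by HTRF after 1 h detection; compounds added 10 min before NKH477 (200nM […]) forskolin-analogue stimulation, 30 min at room temperature, with Ro20-1724 present at 0.1 mM final.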

[17] = biological target: D(2) dopamine receptor (Homo sapiens) (UniProt P14416); test: Dopamine D2 receptor (DRD2) small molecule antagonists, cell-based qHTS assay (AID 1963595; active = well fitted inhibition curve with a large enough effect in the signal ratio in the repeat runs, with a control signal flat; the % refers to the signal ratio)
Summary of the method: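 HEK293 cells stably expressing DRD2 were preincubated with 0.1 mM Ro20-1724, then with compound for 10 min at room temperature. Cells were stimulated with 200 nM NKH477 plus 12 nM quinpirole for 30 min, and cAMP was read by HTRF.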

[18] = biological target: Muscarinic acetylcholine receptor M1 (Homo sapiens) (UniProt P11229); test: Cholinergic receptor muscarinic 1 (CHRM1) small molecule agonists, cell-based qHTS assay (AID 1963589); note: nearly all actives have a fitted effect of over 35% in size
Summary of the method: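 Cells were plated and incubated 18 h at 37 C/5% CO2, loaded with calcium dye for 1 h at 37 C, then treated with compounds in DMSO. Fluorescence was recorded kinetically at 1 sec intervals.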

[19] = cAMP Responsive Elements (CRE) small molecule antagonists, cell-based qHTS assay (AID 1963591; active = well fitted inhibition curve with a large enough effect in the signal ratio in the repeat runs, not every such curve was filed as active; the % refers to the signal ratio)
Summary of the method: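 Cells (CRE-bla HEK 293T, DMEM with 10% dialyzed FBS and 25 mM HEPES) are seeded and incubated 18 h. Compounds are added with NKH477 agonist at 0.25 uM final for 3 h, then FRET substrate for 2 h.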

[20] = biological target: Beta-2 adrenergic receptor (Homo sapiens) (UniProt P07550); test: Adrenergic beta2 receptor (ADRB2) small molecule agonists, cell-based qHTS assay (AID 1963593);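 note: CHO cells stably overexpressing human ADRB2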
Summary of the method: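 CHO cells stably over-expressing ADRB2 were plated overnight at 37C, then dosed with compounds plus a stimulation mix containing 100uM IBMX and 25uM Ro-20-1724 for 0.5hr at room temperature. cAMP was measured by HTRF competition, 1hr.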

Measured: Potency

Beta-2 adrenergic receptor (Homo sapiens), sequence (P07550 whole entry, looked up): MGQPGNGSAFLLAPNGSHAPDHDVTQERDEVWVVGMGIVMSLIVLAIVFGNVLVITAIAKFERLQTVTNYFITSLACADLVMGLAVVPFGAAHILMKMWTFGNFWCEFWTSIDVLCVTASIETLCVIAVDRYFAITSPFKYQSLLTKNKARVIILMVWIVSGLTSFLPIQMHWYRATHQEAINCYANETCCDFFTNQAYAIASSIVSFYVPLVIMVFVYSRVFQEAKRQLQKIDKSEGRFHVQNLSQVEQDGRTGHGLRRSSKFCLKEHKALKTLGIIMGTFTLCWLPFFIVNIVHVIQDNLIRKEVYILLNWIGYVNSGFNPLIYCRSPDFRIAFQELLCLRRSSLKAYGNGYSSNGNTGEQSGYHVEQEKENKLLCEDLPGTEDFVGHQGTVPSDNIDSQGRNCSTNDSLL
5-hydroxytryptamine receptor 2A (Homo sapiens), sequence (P28223 whole entry, looked up): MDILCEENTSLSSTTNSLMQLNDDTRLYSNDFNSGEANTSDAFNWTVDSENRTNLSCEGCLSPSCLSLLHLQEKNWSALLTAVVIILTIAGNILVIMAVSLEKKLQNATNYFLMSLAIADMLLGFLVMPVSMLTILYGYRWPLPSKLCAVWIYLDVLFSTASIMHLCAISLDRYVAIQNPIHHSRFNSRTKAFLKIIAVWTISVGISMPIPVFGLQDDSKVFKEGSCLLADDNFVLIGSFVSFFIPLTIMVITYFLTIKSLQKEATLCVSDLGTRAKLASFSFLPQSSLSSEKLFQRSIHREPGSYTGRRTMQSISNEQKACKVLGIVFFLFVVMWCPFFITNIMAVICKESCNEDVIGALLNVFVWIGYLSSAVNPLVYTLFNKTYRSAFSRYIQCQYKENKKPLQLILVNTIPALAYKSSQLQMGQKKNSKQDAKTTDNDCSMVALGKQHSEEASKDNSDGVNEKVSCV
D(2) dopamine receptor (Homo sapiens), sequence (P14416 whole entry, looked up): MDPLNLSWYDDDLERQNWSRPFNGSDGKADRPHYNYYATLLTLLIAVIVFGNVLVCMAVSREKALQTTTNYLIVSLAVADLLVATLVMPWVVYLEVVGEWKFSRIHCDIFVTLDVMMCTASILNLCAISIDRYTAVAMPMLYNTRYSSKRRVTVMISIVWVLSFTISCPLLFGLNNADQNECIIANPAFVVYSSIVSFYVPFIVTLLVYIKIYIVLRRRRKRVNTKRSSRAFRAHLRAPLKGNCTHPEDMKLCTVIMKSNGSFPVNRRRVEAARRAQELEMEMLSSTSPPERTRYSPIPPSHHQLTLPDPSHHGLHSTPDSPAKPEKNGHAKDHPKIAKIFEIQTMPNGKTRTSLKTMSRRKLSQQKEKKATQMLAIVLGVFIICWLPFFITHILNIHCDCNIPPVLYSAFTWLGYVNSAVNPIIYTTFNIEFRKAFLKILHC
Muscarinic acetylcholine receptor M1 (Homo sapiens), sequence (P11229 whole entry, looked up): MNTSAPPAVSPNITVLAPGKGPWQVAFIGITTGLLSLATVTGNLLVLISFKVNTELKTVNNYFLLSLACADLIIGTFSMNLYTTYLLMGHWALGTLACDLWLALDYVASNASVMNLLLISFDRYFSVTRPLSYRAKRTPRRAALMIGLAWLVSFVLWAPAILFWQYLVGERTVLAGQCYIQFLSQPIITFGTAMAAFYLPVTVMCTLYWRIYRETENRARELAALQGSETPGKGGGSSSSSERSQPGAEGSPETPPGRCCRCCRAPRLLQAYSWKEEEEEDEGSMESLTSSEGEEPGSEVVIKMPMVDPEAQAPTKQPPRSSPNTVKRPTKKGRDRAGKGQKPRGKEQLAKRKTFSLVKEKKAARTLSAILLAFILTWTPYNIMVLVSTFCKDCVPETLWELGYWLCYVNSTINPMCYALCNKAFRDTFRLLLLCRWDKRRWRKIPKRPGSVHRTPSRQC
KiSS-1 receptor (Homo sapiens), sequence (Q969F8 whole entry, looked up): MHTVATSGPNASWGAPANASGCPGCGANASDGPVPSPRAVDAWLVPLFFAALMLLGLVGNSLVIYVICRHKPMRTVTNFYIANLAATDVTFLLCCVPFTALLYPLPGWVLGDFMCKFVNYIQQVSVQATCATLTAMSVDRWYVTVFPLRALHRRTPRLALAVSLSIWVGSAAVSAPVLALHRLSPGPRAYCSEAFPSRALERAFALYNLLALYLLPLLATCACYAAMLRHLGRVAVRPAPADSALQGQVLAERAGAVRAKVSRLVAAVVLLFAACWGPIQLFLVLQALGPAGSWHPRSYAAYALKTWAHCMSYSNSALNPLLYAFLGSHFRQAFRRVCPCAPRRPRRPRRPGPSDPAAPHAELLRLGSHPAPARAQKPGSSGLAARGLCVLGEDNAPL
Gonadotropin-releasing hormone receptor (Homo sapiens), sequence (P30968 whole entry, looked up): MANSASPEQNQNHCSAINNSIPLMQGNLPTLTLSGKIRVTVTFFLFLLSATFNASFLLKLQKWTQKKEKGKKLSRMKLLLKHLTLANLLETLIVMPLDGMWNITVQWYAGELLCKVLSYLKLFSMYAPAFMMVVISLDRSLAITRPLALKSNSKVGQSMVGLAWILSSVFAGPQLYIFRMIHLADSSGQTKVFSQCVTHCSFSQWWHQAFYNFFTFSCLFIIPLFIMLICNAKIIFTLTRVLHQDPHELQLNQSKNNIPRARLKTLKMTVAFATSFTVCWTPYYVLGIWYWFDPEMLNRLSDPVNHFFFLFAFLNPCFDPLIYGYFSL

Nc1ccc2ccccc2c1
active: [2] 37.2 µM and 27.3 µM
not listed: [18] | [19] | [20]
inactive: all other assays above

COC(=O)C(Br)CBr (configuration not stated)
not listed: [20]
inactive: all other assays above

C=C(C)C(=O)OCC1CO1 (configuration not stated)
not listed: [11] | [15] | [19]
inactive: all other assays above

O=[N+]([O-])c1ccc(Cl)cc1
not listed: [8]
inactive: all other assays above

OCCOc1ccccc1
not listed: [9] | [15]
inactive: all other assays above

C=CC=O
not listed: [19] | [20]
inactive: all other assays above

O=P(O)(O)CCCl
inactive: all assays above

CS(=O)(=O)Cl
not listed: [19] | [20]
inactive: all other assays above

CC(C)(C)C(O)(CCc1ccc(Cl)cc1)Cn1cncn1 (configuration not stated)
not listed: [11] | [13] | [20]
inactive: all other assays above

C=CC(=O)OC(C)(C)C
not listed: [11] | [18]
inactive: all other assays above

C=CCOCC1CO1 (configuration not stated)
not listed: [8] | [16] | [20]
inactive: all other assays above

CN(C)CCc1ccc(O)cc1
inactive: all assays above

O=C(Cl)/C=C/C(=O)Cl
active: [13] 1.1 nM
not listed: [10] | [14] | [20]
inactive: all other assays above

BrCC(Br)c1ccccc1 (configuration not stated)
not listed: [20]
inactive: all other assays above

O=Cc1ccc(Cl)cc1Cl
not listed: [11] | [20]
inactive: all other assays above
